# Screening data (PubChem)
# Shown are actives, neighbours in structure and some others; about 7.3% of the full set was active somewhere.
# NPC1 promoter act: activates the NPC1 promoter. Huh7 NPC1 promoter luciferase reporter, 24 h. AID 485313. Potency, µM (top dose mostly 9.22 µM), inactives show at the top dose activation, usual class: activators. actives 2.4% (n = 320,000); also: % of control where 0% means no effect; nearly all actives have a fitted effect of over 60% in size
#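 Quantitative HTS used a cell-based reporter: Huh7 cells stably bearing the NPC1 promoter upstream of luciferase were treated with compounds for 24 h, and promoter activation was read as luminescence.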
# ELG1 genotoxic: induces genotoxicity in HEK293T cells with luciferase-tagged ELG1. HEK293T ELG1-luciferase reporter, luminescence, 16 h. Potency, µM (highest dose often 46 µM), without a hit: top-dose activity change, positive = activation, most hits filed as activators. actives 1.3% (n = 330,000). AID 504466; also: % of control where 0% means no effect; nearly all actives have a fitted effect of over 60% in size
#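 Luminescence read-out: rising ELG1-luciferase signal, reflecting elevated ELG1 protein under genetic stress, flags genotoxic compounds. Cells were treated for 16 hr at 37 °C before ONE-Glo detection.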
# SMN2 splice enh: increases expression of the SMN2 splice variant. HEK293 SMN2-luciferase splicing reporter, luminescence, 30-36 h. Potency, µM (doses to about 46.1 µM), for inactives: at the highest dose activity change, positive = activation, hits mostly activators. actives 2.8% (n = 210,000). AID 1458; also: % of control where 0% means no effect; nearly all actives have a fitted effect of over 55% in size
#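 qHTS luciferase splicing reporter: luminescence rises when SMN2 exon 7 is included in transfected HEK293 cells. Compound exposure lasted 30-36 h at 37C, with 4.5 mM final sodium butyrate as control, followed by a ONE-Glo read.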
# Luc counter: counter-screen: inhibitors of Kinase-Glo firefly luciferase | Q27757 | Kinase-Glo luciferase, ATP luminescence, 8 min | Potency, µM (titrated, usually from 38.3 µM), without a hit: top-dose activity change, negative = inhibition, most hits filed as inhibitors | actives 0.28% (n = 200,000); also: % is scaled to controls: 0 for no effect and ±100 for the full control effect; nearly all actives have a fitted effect of over 60% in size
#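 Compound is pinned into ATP-containing buffer (10 uM ATP, imidazole pH 7.2, 7 mM MgCl2). Kinase-Glo luciferase reagent is then added. Light output is recorded following an 8-min room-temperature incubation.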
# FLuc modulator: firefly luciferase modulation, counter-screen for miR-21 project | actives 6.9% (n = 360,000) | purified FLuc, Km substrates, luminescence inhibition | AID 588342 | Potency, µM (highest dose often 57.5 µM), inactives show top-dose activity change, negative = inhibition, hits mostly inhibitors;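 also: plate controls were vehicle for no effect and reference inhibitor for full effect; nearly all actives have a fitted effect of over 55% in size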
# Target sequence (P08659 whole entry, looked up): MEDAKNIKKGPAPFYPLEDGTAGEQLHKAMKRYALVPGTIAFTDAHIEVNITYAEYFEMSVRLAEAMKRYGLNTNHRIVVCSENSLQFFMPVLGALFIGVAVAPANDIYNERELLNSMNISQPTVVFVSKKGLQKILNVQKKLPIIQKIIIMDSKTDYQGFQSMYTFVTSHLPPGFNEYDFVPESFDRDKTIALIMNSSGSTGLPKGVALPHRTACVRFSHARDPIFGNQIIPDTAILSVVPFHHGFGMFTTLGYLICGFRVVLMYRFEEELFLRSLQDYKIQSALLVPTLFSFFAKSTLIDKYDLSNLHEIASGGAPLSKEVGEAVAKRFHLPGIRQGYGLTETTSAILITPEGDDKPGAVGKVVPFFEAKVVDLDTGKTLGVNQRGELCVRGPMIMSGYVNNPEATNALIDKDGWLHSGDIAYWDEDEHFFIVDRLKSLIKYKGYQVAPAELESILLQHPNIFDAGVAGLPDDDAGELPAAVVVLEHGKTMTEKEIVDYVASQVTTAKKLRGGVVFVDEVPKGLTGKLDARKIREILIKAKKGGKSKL
#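 Purified P. pyralis luciferase (10nM final) with 10uM D-luciferin and 10uM ATP (Km levels) in 50mM Tris acetate pH 7.5, 10mM Mg acetate, 0.01% Tween-20, 0.05% BSA; qHTS 6-point titration, ~60 µM downward; luminescence read.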
# Rab9 prom act: activates the Rab9 promoter | Huh7 Rab9 promoter-luciferase reporter, luminescence, 24 h | Potency, µM (top dose mostly 9.22 µM), without a hit: top-dose activation, negative = inhibition, actives largely listed as activators | actives 2.8% (n = 320,000); also: % of control where 0% means no effect; nearly all actives have a fitted effect of over 60% in size
#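 Huh7 reporter line, Rab9 promoter upstream of luciferase. Compound exposure 24 h at 37 °C in reduced-serum medium with 10% FBS. Read-out: luminescence.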
# * hit, by the source's call; ? = inconclusive; · = no result given; [ ] = dose if it differs, or a comment. Calls follow the shape of the dose curve; as a rule, active = well fitted curve in the direction sought with a large enough effect; inconclusive = small, poorly fitted or top-dose-only effect, or another doubt; inactive = no such curve, though single readings can be large; an effect the other way counts as inactive or inconclusive. Potency is read from the fitted curve at half-maximal effect.
SMILES,NPC1 promoter act,ELG1 genotoxic,SMN2 splice enh,Luc counter,FLuc modulator,Rab9 prom act
CC(C)Cc1nnc(NC(=O)CSc2nc(-c3ccccc3)cc(=O)[nH]2)s1,0.3%,-2.7%,·,·,12µM*,3.7%
CCOc1ccc(C(=O)Nc2ccc3nn(-c4ccc(OC)c(Cl)c4)nc3c2)cc1,·,·,·,·,-6.1%,·
CCc1cccc(-n2c(=O)c3cccnc3n2CC(=O)NCc2ccc(C)cc2)c1,·,·,·,·,-9.7%,·
CC(=O)c1ccc(NCC2COc3ccccc3O2)c([N+](=O)[O-])c1 (stereo not given),2.82µM*,?,5.62µM*,-1.5%,16.9µM*,1.12µM*
Cc1cc(CN2CCCCC2)c(O)c(CN2CCCCC2)c1,·,·,-10.8%[9.22 µM],-7.1%[7.66 µM],·,·
O=C(Nc1ccc2nsnc2c1)c1ccc2c(c1)OCO2,0.631µM*,1.16µM*,5.62µM*,-6.4%,1.35µM*,0.447µM*
C=CCOC(=O)N[C@H](/C(C(=O)OC)=C(\C)NCc1ccccc1)c1cccc(F)c1,·,·,-6.8%,-5.2%,·,·
CC(C)CC(=O)Nc1nc2nc(-c3ccccc3)cc(=O)n2[nH]1,·,·,-2.3%,·,?,·
COc1ccc(OC)c(C(C)NC(=O)Cn2c(=O)cc(C)c3c(C)nn(-c4ccc(C)cc4)c32)c1 (stereo not given),·,·,·,·,-5.3%,·
CC(C)c1ccc(/C=N\NC(=O)c2ccc(Cn3cccn3)o2)cc1,?,9.6%,25.2%,-5.5%,1.35µM*,11.1%
Fc1c(F)c(F)c(CSc2nc3ccccc3[nH]2)c(F)c1F,2.2%,?,-2.4%,1.9%,?,5.1%
COCCn1c(C)cc(C(=O)CSc2ccc3ccccc3n2)c1C,?,4.4%,11.2µM*,-2.0%,12µM*,?
O=C(Cn1cc(C(=O)C2CCCCC2)c2ccccc21)Nc1ccccc1Cl,·,·,-12.0%,·,-2.1%,·
CCN(CC)c1ccc(/C=C/c2ccc3ccc(OC)cc3[n+]2CC)cc1,-31.4%,-11.7%,·,·,?,-39.9%
Cc1ccc(NCCC(=O)c2cccc([N+](=O)[O-])c2)c(C)c1,0.9%,11.1%,10.6%,-0.2%,23.9µM*,0.3%
CCOc1cccc(-c2nnc3sc(-c4cccs4)nn23)c1,-3.1%,5.0%,-21.1%,1.5%,0.6%,6.2%
CCCCN(CC)Cc1ccc(CNS(=O)(=O)c2cc3c(cc2Cl)NC(=O)CO3)o1,·,·,·,·,-4.8%,·
COCCn1c(C)cc(C(=O)CSc2nncn2-c2ccccc2)c1C,-0.5%,6.6%,3.6%,-8.7%,19µM*,-1.2%
FC(F)(F)c1cccc(NC(=S)NC2CCCC2)c1,-1.2%,-10.0%,-4.0%,-0.7%,-7.3%,-0.3%
Cc1c(/C=N/NC(=O)c2sc3ccccc3c2Cl)cnn1C,3.0%,-0.5%,4.2%,-4.2%,?,-0.5%
COc1cc(NC(=O)c2nc3cc(C)c(C)cc3n(C)c2=O)cc(OC)c1OC,·,·,6.0%,·,-1.8%,·
O=C(Nc1nnc(-c2ccc3c(c2)CCCC3)o1)c1c(F)cccc1F,13.7%,18.7%,-5.3%,6.8%,15.1µM*,27.4%
c1ccn2cc(CSC3=NCCS3)nc2c1,?,?,?,-8.6%,19µM*,?
O=C(c1ccccc1-c1nc(-c2ccc(Cl)cc2)no1)N1CCCC1,?,?,-15.5%,2.3%,19µM*,3.16µM*
CC(C)(C)c1ccc(C(=O)CCC(=O)OCC(=O)NCCc2ccc(S(N)(=O)=O)cc2)cc1,-2.2%,1.8%,·,·,12µM*,-3.9%
SMILES,NPC1 promoter act,ELG1 genotoxic,SMN2 splice enh,Luc counter,FLuc modulator,Rab9 prom act
CCc1ccc(-n2nc(CO)c(C(=O)NCCOC)n2)cc1,·,·,-1.6%,·,16.9µM*,·
O=C1c2ccccc2S(=O)(=O)N1CC1CC(c2ccc(Cl)cc2)=NO1 (stereo not given),3.55µM*,16.4µM*,15.8µM*,-7.4%,2.39µM*,2.24µM*
Cc1ccc(Cn2ncc(Cl)c(Cl)c2=O)cc1,-13.6%,-16.1%,?,1.4%,-0.3%,-6.7%
CC(C)CCn1c(/C=C/c2ccccc2)nc2ccccc21,·,·,?,·,4.26µM*,·
COc1ccc(Cl)cc1NC(=O)NCCn1c(=O)oc2ccc(C)cc21,·,·,-14.0%,·,-16.5%,·
O=C1/C(=C/c2ccccn2)SC(=S)N1CCc1ccccc1,?,?,·,·,-2.6%,3.55µM*
Cc1cccc(OCCCC(=O)Nc2ccc(N(C)C)cc2)c1,?,?,0.1%,-2.1%,8.49µM*,?
O=C(NC(=S)Nc1ccccc1O)c1ccc(Cl)cc1Cl,?,?,24.3%,-0.5%,19µM*,?
COc1cc(C(=O)Nc2ccc(Cl)c(-c3nc4ncccc4o3)c2)cc(OC)c1OC,·,·,-8.1%,·,0.7%,·
CCCCc1nc2ccn(CC(=O)N(C)C)c(=O)c2n1Cc1ccc(-c2ccccc2-c2nn[nH]n2)cc1,·,·,·,4.4%[39.9 µM],·,·
O=C(CCCOc1ccc(Cl)cc1)N1CCCCCC1,12.4%,16.4µM*,19.8%,14.9%,-3.4%,11.8%
Cc1ccnc(NS(=O)(=O)c2ccc(NC(=O)/C=C/c3ccccc3)cc2)n1,-0.1%,0.2%,·,·,?,-3.9%
O=C(c1ccc(CS(=O)(=O)c2c(Cl)cccc2Cl)o1)N1CCN(c2ccccc2)CC1,·,·,-41.4%,·,-6.8%,·
C=CCn1c(-c2ccccc2)nc2nc3ccccc3nc21,11.8%,-5.5%,4.2%,5.9%,16.9µM*,4.2%
Nc1c(C(=O)c2ccc(Br)s2)oc2ccccc12,?,?,?,-0.4%,7.57µM*,?
Nc1c(C(=O)Nc2ccc(Cl)cc2)oc2ccccc12,1.41µM*,2.31µM*,23.7%,4.1%,2.69µM*,2.51µM*
NC(=O)c1cccnc1Nc1ccccc1Cl,2.9%,14.4%,-18.8%,-0.3%,?,1.1%
COc1ccccc1NC(=O)Cn1c(SCC(=O)NCc2ccccc2)nc2ccccc21,·,·,·,·,-8.8%,·
Cc1cccc(NC(=O)C2COc3ccccc3O2)n1 (stereo not given),29.9%,6.9%,·,·,?,19.9%
COc1cccc(-n2ccnc2SCC(=O)N2CCc3ccccc32)c1,-1.2%,-0.7%,-12.1%,-2.9%,-1.7%,-7.2%
Cc1ccc2nc(SCC(=O)Nc3nnc(SCC(N)=O)s3)[nH]c2c1,-0.6%,-0.3%,-0.9%,1.7%,16.9µM*,-1.3%
Cc1cc(Nc2nc3ccccc3c3nnc(C)n23)ccc1Br,·,·,·,·,-10.3%,·
Cc1cc(C(=O)COC(=O)c2ccc(NC(=O)CC#N)cc2)c(C)n1C1CC1,?,18.3%,·,·,13.5µM*,3.98µM*
C/C(N)=C(/C#N)C(=O)CSc1nnc(Nc2cccc(C)c2C)s1,?,15.1%,?,5.5%,16.9µM*,?
CC(C)CCn1cnc2c(oc3nc4c(cc32)CCCC4)c1=O,0.501µM*,?,·,·,1.69µM*,0.447µM*
O=C(CNC(=O)c1cccs1)c1ccc(Br)cc1,0.794µM*,?,·,·,9.53µM*,0.447µM*
N#C/C(=C\c1ccc(OCC(N)=O)cc1)c1ccccc1,24.9%,?,23.2%,0.1%,3.79µM*,22.2%
